Sampled rows, rich in hits. Any-hit rate of the full collection: about 18%.
Gal4-VP16 FLuc = Gal4-VP16 reporter inhibition counter-screen; Drosophila S2 Gal4-VP16 UAS-luciferase, luminescence, 20 h; Potency, µM (titrated, usually from 53.6 µM), for the others: at the top dose activity, negative = inhibition, most hits filed as inhibitors; 310,000 tested, 3.5% active; AID 2546;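 further: Gal4-VP16 expression switched on by copper sulfate through the metallothionein promoter; potency means the concentration at half of the fitted maximal effect; nearly all actives have a fitted effect of over 50% in size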
RORg inh = inhibitors of mouse ROR gamma transcriptional activity | 310,000 tested, 5.4% active | AID 2551 | Drosophila S2 Gal4-RORgamma UAS-luciferase reporter, 20 h | Potency, µM (series often up to 53.6 µM), without a hit: top-dose activity change, negative = inhibition, usual class: inhibitors; further: potency means the concentration at half of the fitted maximal effect; nearly all actives have a fitted effect of over 60% in size
Target sequence (P51450 whole entry, looked up, the tested form may be a part): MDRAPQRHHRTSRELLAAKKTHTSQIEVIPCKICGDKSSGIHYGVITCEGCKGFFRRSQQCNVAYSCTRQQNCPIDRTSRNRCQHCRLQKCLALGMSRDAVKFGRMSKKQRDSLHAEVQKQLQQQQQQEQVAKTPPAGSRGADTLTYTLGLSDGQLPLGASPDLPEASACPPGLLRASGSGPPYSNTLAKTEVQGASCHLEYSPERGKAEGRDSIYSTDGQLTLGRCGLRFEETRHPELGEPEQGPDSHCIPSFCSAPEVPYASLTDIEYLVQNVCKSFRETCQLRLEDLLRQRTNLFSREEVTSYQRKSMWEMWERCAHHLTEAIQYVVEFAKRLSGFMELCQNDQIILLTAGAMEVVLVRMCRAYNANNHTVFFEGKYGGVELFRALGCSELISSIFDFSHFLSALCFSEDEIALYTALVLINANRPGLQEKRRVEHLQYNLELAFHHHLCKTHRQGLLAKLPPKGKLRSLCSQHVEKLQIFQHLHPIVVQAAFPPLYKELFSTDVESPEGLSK
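Read-out: Photinus luciferase luminescence; inhibitors lower reporter signal. Insect Schneider cells with Gal4-ROR gamma fusion under metallothionein promoter, UAS reporter; 700 uM final copper sulfate induction, 20 hr, ambient temperature.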
LDHA block = blocks human lactate dehydrogenase A; purified LDHA, NADH/diaphorase-resazurin fluorescence; hits give low values; 480,000 tested, 0.15% active; P00338; activity change, % (values are at about 110 or 230 µM); in the data active means activity change below about -30%; inconclusive means mostly about -25% to -30%;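 further: plate controls were DMSO wells for no effect and wells without enzyme for full effect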
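Human LDH5 at 2 nM final in Tris HCl pH 7.4 with 0.06 mM NADH and 0.2 mM pyruvate, reacted 5 minutes at room temperature. Remaining NADH coupled via diaphorase/resazurin; resorufin fluorescence read at 0 and 20 minutes, normalized to enzyme-free and DMSO wells.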
DT40 TDP1 no CPT = qHTS for Inhibitors of human tyrosyl-DNA phosphodiesterase 1 (TDP1): qHTS in cells in absence of CPT | DT40 Tdp1-/- hTDP1 cells, no CPT, ATP luminescence, 48 h | Potency, µM (doses to about 46.2 µM), for the others: at the top dose activity change, negative = growth inhibition, usual class: inhibitors | 420,000 tested, 15% active | AID 686978, 2013; further: potency means the concentration at half of the fitted maximal effect; nearly all actives have a fitted effect of over 55% in size
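Seeded 400 DT40-hTDP1 cells/well (vehicle DMSO, no 20 nM CPT); pinned compounds; ≥48 hr at 37 °C; CellTiter-Glo luminescence as viability measure.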
IL1B secr inh = blocks inflammasome-driven IL-1 beta release; THP-1 LPS/ATP IL-1B secretion, AlphaLISA, 16 h; hits give low values; activity change, % at 57.5 µM; 360,000 tested, 4.7% active; AID 743279; in the data active means activity change below about -50%; inconclusive means mostly about -30% to -49%
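Secreted IL-1B measured by AlphaLISA bead assay after 16 h compound exposure of THP-1 cells; compounds (final up to 57.5 uM) added 1 h before LPS (250 ng/mL) and ATP (1.25 mM) stimulation; lower signal means less secretion.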
TDP1 cell CPT = growth inhibition of DT40 Tdp1-/-;hTDP1 cells with camptothecin (screen for TDP1 inhibitors); 420,000 tested, 12% active; AID 686979; chicken DT40 Tdp1-/-;hTDP1 cells + 20 nM CPT, ATP luminescence, 48 h; Potency, µM (top dose mostly 46.2 µM), inactives show at the top dose activity change, negative = growth inhibition, usual class: inhibitors; further: potency means the concentration at half of the fitted maximal effect; nearly all actives have a fitted effect of over 55% in size
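Chicken DT40 Tdp1-/- cells complemented with human TDP1, 400 cells/well, exposed to compounds plus 20 nM camptothecin for at least 48 h at 37 C; viability read as ATP content by CellTiter-Glo luminescence.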
An asterisk follows results filed as active; ? = inconclusive; · = not tested or not shown; [ ] = another dose, or the depositor's remark. Unless noted, the call rests on the fitted dose curve; in most records, active means well fitted curve in the direction sought with a large enough effect; inconclusive means small, poorly fitted or top-dose-only effect, or another doubt; inactive means no such curve, though single readings can be large; an effect the other way counts as inactive or inconclusive. Unless noted, on the % scale 0 is the no-effect control and ±100 the full control effect.

SMILES	Gal4-VP16 FLuc	RORg inh	LDHA block	DT40 TDP1 no CPT	IL1B secr inh	TDP1 cell CPT
CCc1ccc(OCc2cccc(C(=O)O)c2)cc1	·	·	15	·	·	·
COc1cccc(NC(=O)CSc2nc3ccccc3o2)c1	·	·	0	·	·	·
S=c1[nH]nc(-c2ccc(Cl)cc2Cl)n1-c1ccc2c(c1)OCCO2	-10%	3.5µM*	-4	-2%	21	-12%
CCc1ccccc1OCc1nc2ccc(S(=O)(=O)N3CCOCC3)cc2[nH]1	9%	3%	-1	?	-13	23µM*
COC(=O)C(C)OC(=O)/C=C/c1ccc2ccccc2n1 (configuration not stated)	·	·	9	·	·	·
COc1ccc(NC(=O)C2(C)CCN2Cc2ccc(OC(C)C)cc2)cc1OC (configuration not stated)	·	·	3	?	13	?
COc1ccc(NC(=O)Cc2c(C)c3ccc(O)c(C)c3oc2=O)c(OC)c1	·	·	-4	·	·	·
CCOc1ccc(Cn2c(CNS(=O)(=O)c3cccs3)nc3cccnc32)cc1	·	·	-1	23µM*	·	?
O=C(NCCCN1CCOCC1)c1ccc(Sc2ccc(F)cc2)c([N+](=O)[O-])c1	-5%	12%	-19	16µM*	-28	?
CCCNc1c(NC(=O)Nc2cc(Cl)ccc2C)c(=O)oc2ccccc12	·	·	7	·	·	·
COc1ccc(/C=C2\C(=O)N(c3c(Cl)cc(Cl)cc3Cl)N=C2NC(=O)c2cccc([N+](=O)[O-])c2)cc1	-7%	41%[10 µM]	-8	?	-105*	18µM*
COCCCNC(=O)c1cc2c(=O)oc3ccc(C)cc3c2s1	·	·	-6	5.8µM*	·	6.5µM*
Cc1cccc(C)c1NC(=O)CN1CCN(C(=O)CCc2ncc(-c3ccc(F)cc3)o2)CC1	·	·	-1	·	·	·
CCOc1ccc(CCNC(=O)CSCc2nc(-c3cccc(C)c3)oc2C)cc1OCC	·	·	3	13µM*	·	?
CC(NC(=O)c1ccc(Cl)cc1)c1nnc(SCC(=O)c2ccccc2)n1C (configuration not stated)	·	·	2	·	·	·
COc1ccc(C(=O)c2c(N)c(-c3nc4ccccc4[nH]3)c3ccccn23)cc1	·	·	6	·	·	·
O=S(=O)(c1ccccc1)c1nc(-c2ccc(F)cc2)oc1NCc1ccccc1	·	·	2	?	·	-19%
O=C(c1ccccc1Cl)N1CCCC(c2nc3ccccc3o2)C1 (configuration not stated)	·	·	-4	·	·	·
CCc1nc2c(OCCc3cccc(OC)c3)cccn2c1N(C=O)Cc1ccccc1	·	·	0	?	?	?
Cc1ncoc1C(=O)NCc1nc(-c2cccc(NC(=O)c3ccccn3)c2)oc1C	·	·	·	?	·	-6%[9.04 µM]
COc1cccc(CN2CC(O)=C(c3nc(-c4ccc(Cl)cc4)cs3)C2=N)c1	?	-36%	-3	9.2µM*	53	-18%
NC(=S)N/N=C/c1ccc(-c2ccc(SC(F)F)cc2)o1	1.1µM*	0.5µM*	-5	5.2µM*	-30	3.7µM*
Cc1cc(NC(=O)C2CCN(S(=O)(=O)c3ccc4[nH]c(=O)oc4c3)CC2)ccc1Br	·	·	-7	?	·	?
COC(=O)COc1cc(C)cc2oc(=O)cc(-c3ccccc3)c12	·	·	-16	·	·	·
COC(=O)c1ccc(CSc2ccc3nnc(-c4ccc(F)cc4)n3n2)o1	2%	-1%	-1	21µM*	-4	?
SMILES	Gal4-VP16 FLuc	RORg inh	LDHA block	DT40 TDP1 no CPT	IL1B secr inh	TDP1 cell CPT
CCOC(=O)c1c(NC(=O)CCN2CCCCC2)sc2c1CC(C)(C)OC2	·	·	-7	·	·	·
COCCN(C(=O)CNC(=O)c1ccco1)C(C(=O)NC1CCCC1)c1ccccc1F (configuration not stated)	1%	-5%	-3	0%	29	17%
c1ccc2cc(CSCc3nc4ccccc4[nH]3)ccc2c1	11µM*	?	5	?	15	-28%
CCc1nc2ccc(C(=O)Nc3ccc(NC(C)=O)cc3)cn2c1N(C)CCC(C)C	·	·	-1	21µM*	-20	?
COc1ccc(S(=O)(=O)N2Cc3ccccc3CC2C(=O)Nc2ccc(O)cc2)cc1OC (configuration not stated)	-12%	?	-7	?	-23	-10%
CC(NC(=O)c1ccc2ccccc2n1)c1cccs1 (configuration not stated)	·	·	-13	·	·	·
COc1ccc(NC(=O)N(C)C[C@@H]2OCc3ccccc3-c3c(n(C)c4ccccc34)C(=O)N([C@H](C)CO)C[C@H]2C)c(OC)c1	·	·	-11	?	?	15µM*
Cc1ccccc1-c1ccc(CN2C(C(C)C)C(=O)N(Cc3cn(CCC4OCCO4)nn3)CCS2(=O)=O)cc1 (configuration not stated)	·	·	1	18µM*	-57*	?
COCCNC(=S)NN=C1CCCCC1	?	13µM*	-3	5.2µM*	26	5.2µM*
CCOc1ccc(NC(=O)CN(Cc2ccccc2)S(=O)(=O)c2ccc3nc(C)sc3c2)cc1	·	·	1	26µM*	·	?
COc1ccc(CCn2c(N)c(C#N)c3nc4ccccc4nc32)cc1OC	12%	41%	17	13µM*	-9	21µM*
COc1ccc(-c2noc(CSc3nc(C4CC4)n(-c4ccccc4)n3)n2)cc1OC	·	·	9	·	·	·
O=S(=O)(c1ccc(Br)cc1)c1nc(-c2ccco2)oc1SCc1ccccc1Cl	·	·	2	?	·	16µM*
Cc1ccc(S(=O)(=O)NCC(c2cccnc2)S(=O)(=O)c2ccccc2)cc1 (configuration not stated)	·	·	-19	·	·	·
Cc1c(C(=O)N2CCCCC2)oc2ccc(S(=O)(=O)N3CC(C)CC(C)C3)cc12 (configuration not stated)	?	?	-1	13µM*	?	18µM*
O=C(c1ccccc1)N1CCN(c2cc(Cl)nc3cc(-c4cccc(Cl)c4)nn23)CC1	·	·	2	4.6µM*	-18	16µM*
CCOC(=O)c1cc(-c2ccccc2)sc1NC(=O)COC	-9%	-12%	0	-1%	24	-18%
COc1ccc(-c2n[nH]c(=S)n2-c2ccc(C)cc2C)cc1	5µM*	2.8µM*	-4	?	41	?
CC(C)(C)C(=O)Nc1nnc(-c2ccncc2)o1	18µM*	11µM*	3	1%	27	-19%
CCC(=O)Nc1cc(C)c(O)c(-c2nc3cc(CC)ccc3o2)c1	·	·	-2	·	·	·

Compound activity: PubChem, National Center for Advancing Translational Sciences (NCATS)
